# Screening results as filed in PubChem.
# Sampled rows, rich in hits. Any-hit rate of the full collection: about 2.4%.
# D2 ag-1: activates the human D2 dopamine receptor. HEK293 T-REx D2 cells, calcium flux agonist mode. activation, % at 2 µM. 340,000 tested, 0.53% active. AID 485358;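 active = activation over 3 SD above normal in the single-dose calcium agonist read, cut at about 30% in these data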; also: 0% is about no effect
#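 HEK293 Trex D2 cells, tetracycline-induced, o/n 30 C 5% CO2; no-wash Ca dye, RT 30–90 min; 10-cycle baseline, 23 nl cpd added, kinetic Ca read 180 s; agonist hits = positive Ca response.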
# D2 PAM-1: D2 dopamine receptor (human) potentiation | HEK293 T-REx D2, calcium flux, EC20 dopamine potentiation | potentiation, % at 10 µM | 340,000 tested, 0.34% active;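 active = potentiation over 3 SD above the plate norm, cut at about 30% in these data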; also: 0% is about no effect
#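 Using a no-wash calcium dye in inducible, force-coupled HEK293 Trex cells expressing D2, we tracked fluorescence each second for 180 s after compound, then for 180 s after EC20 dopamine to detect augmented signalling.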
# D2 antagonist: D2 dopamine receptor (human) antagonism. AID 485344. inhibition, % at 10 µM. HEK293 TREx D2 cells, calcium flux, dopamine EC80. 340,000 tested, 2% active; in the data active = inhibition above about 30%; inactive = below that, where a call was filed; also: 0% is about no effect
#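 In this primary screen, negative modulation is detected by tracking calcium flux after an EC80 dopamine challenge in inducible HEK293 T-REx D2 cells preexposed to test compound for 180 s.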
# D2 ag-2: agonists of human D2 dopamine receptor (beta-arrestin) | P14416 | DiscoveRx PathHunter D2 beta-arrestin, luminescence, 90 min; 100% = 57 uM dopamine signal | activation, % (test concentration not listed) | 360,000 tested, 0.084% active | AID 624465; in the data active = activation above about 40%; inconclusive = between about 15% and that limit
#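 DiscoveRx PathHunter D2 beta-arrestin cells (2,100/well) attached overnight, then compound-stimulated 90 min at 37 C in HBSS/10 mM HEPES/0.1% Tween-20 buffer; beta-galactosidase complementation read by luminescence after 1 h at ambient temperature. Dopamine 57 uM final (EC100) as control.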
# D2 PAM-2: positive allosteric modulators of human D2 dopamine receptor | 360,000 tested, 0.23% active | DiscoveRx D2 beta-arrestin cells, luminescence, 90 min; 100% = 57 uM dopamine signal | potentiation, % (test concentration not listed) | AID 624464 | P14416; in the data active = potentiation above about 50%; inconclusive = mostly about 30% to 49%
#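 D2 cells co-treated with compound plus 50 nM dopamine (EC20) for 90 min at 37 deg C to detect potentiation. Beta-arrestin recruitment was read as enzyme-fragment luminescence after 1 h at ambient temperature. Full response was set by 57 uM dopamine.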
# D3 arrestin ag: confirmation of human D3 dopamine receptor agonists, beta-arrestin. shares compounds with D2 ag-1. DiscoveRx D3 beta-arrestin cells, luminescence, 90 min. Potency, µM (highest dose often 76.9 µM), inactives show top-dose activation, usual class: activators. 2,300 tested, 4% active;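 also: potency is read from the fitted curve at half-maximal effect; 100% = dopamine control response; nearly all actives have a fitted effect of over 70% in size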
# Target sequence (P35462 whole entry, looked up): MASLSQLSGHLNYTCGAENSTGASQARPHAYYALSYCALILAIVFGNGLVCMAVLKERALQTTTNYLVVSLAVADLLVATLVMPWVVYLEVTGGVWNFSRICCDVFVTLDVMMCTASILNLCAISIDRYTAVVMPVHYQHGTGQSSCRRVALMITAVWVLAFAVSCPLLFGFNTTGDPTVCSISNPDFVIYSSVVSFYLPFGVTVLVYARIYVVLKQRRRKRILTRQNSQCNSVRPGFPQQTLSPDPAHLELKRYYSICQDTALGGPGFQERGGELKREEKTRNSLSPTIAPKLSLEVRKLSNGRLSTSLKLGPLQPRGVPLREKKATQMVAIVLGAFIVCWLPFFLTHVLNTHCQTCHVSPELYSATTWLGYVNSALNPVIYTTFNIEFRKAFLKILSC
# D2 ag-3: activates human D2 dopamine receptor in D3 counterscreen; Potency, µM (highest dose often 76.9 µM), inactives show top-dose activation, actives largely listed as activators; 2,300 tested, 5.9% active; DiscoveRx PathHunter D2 beta-arrestin, luminescence, 90 min; response scale: percent relative to full dopamine signal; shares compounds with D2 ag-1; also: potency is read from the fitted curve at half-maximal effect; % of control where 0% means no effect; nearly all actives have a fitted effect of over 70% in size
# Numbers without * were called inactive; ? = inconclusive; . = not tested or not shown. Unless noted, calls follow the shape of the dose curve; as a rule, active = well fitted activation curve with a large enough effect; inconclusive = small, poorly fitted or top-dose-only effect; inactive = flat fitted curve, though single readings scatter.
SMILES,D2 ag-1,D2 PAM-1,D2 antagonist,D2 ag-2,D2 PAM-2,D3 arrestin ag,D2 ag-3
CCCN1CCc2c(sc(NC(=S)NC(=O)c3ccccc3)c2C#N)C1,77*,-15,78*,14,17,7%,13%
C/C(=N\NC(=O)c1nnn(-c2nonc2N)c1-c1ccccc1)c1ccco1,10,26,-2,-15,-14,2%,1%
FC(F)(F)c1cccc(NC(=S)N2CCN(c3ccccn3)CC2)c1,24,-12,2,-5,-7,4%,4%
c1ccc(N2CCN(Cc3ccsc3)CC2)nc1,76*,-16,84*,66*,101*,?,0.71µM*
CCCCN(C(=O)CCC(=O)Nc1cc(C)on1)C(C(=O)NC(C)(C)C)c1ccccc1Cl (configuration not stated),1,.,3,0,-4,.,.
COc1ccc(OCC(O)CN2CCN(c3ccccc3)CC2)cc1 (configuration not stated),89*,-22,-4,?,-25,?,?
Clc1ccc(CN2CCN(c3ncccn3)CC2)cc1Cl,80*,-35,77*,65*,20,?,14µM*
O=C(O)C1C2C=CC(C3CC23)C1C(=O)NCCc1ccccc1 (configuration not stated),32*,-23,5,-1,-11,12%,15%
O=C(O)CCC(=O)Nc1nc2nccc(-c3ccccc3)n2n1,1,2,-5,-1,-1,.,.
O=C(CCC(=O)N1CCOCC1)NCCc1ccccc1,2,-9,22,12,-13,-4%,26%
O=C1C(=O)N(CCCn2ccnc2)C(c2cccnc2)/C1=C(/O)c1ccc(F)cc1 (configuration not stated),40*,-22,24,-1,-5,-9%,-3%
O=C(NCC1CCCO1)/C(=C\c1cccc([N+](=O)[O-])c1)NC(=O)c1ccccc1 (configuration not stated),0,-2,10,-3,-3,-10%,-5%
CCOc1cc(CN2CCCCCC2)ccc1OC,0,-12,7,-7,-5,.,.
O=C(CC1SC(N2CCCCC2)=NC1=O)Nc1ccc(C(=O)Nc2ccccc2)cc1 (configuration not stated),0,2,6,-4,-15,.,.
CCOC(=O)N1CCC(N2CCN(Cc3ccccc3)C(CCO)C2)CC1 (configuration not stated),78*,-13,76*,?,-2,0%,?
CC(C)(C)OC(=O)N1CCN(C(=O)c2[nH]cnc2C(=O)Nc2ccc(Cl)cc2)CC1,.,.,.,-1,-24,.,.
CCOC(=O)C1CCN(Cc2ccc(F)c(F)c2)CC1,7,-9,6,0,-15,.,.
OC(COc1ccc2ccccc2c1)CN1CCN(c2ccc(F)cc2)CC1 (configuration not stated),53*,-27,20,1,4,?,30%
OC(COCC1COc2ccccc2O1)CN1CCN(c2ccccc2)CC1 (configuration not stated),67*,-12,60*,?,-7,?,?
COc1ccc(/C=C/c2ccncc2)c2ccccc12,-1,9,45*,2,14,.,.
O=C(NC1CCCC1)C1CCC(CNS(=O)(=O)c2ccccc2)CC1 (configuration not stated),-1,-2,-4,-4,-7,.,.
COc1ccc(/C=C/C(=O)N2CCN(c3ccccn3)CC2)cc1OC,16,3,-11,3,-2,13%,7%
Cc1cccc(/C=N/NC(=O)NC2CCCCC2)c1,3,-10,26,-6,-7,-3%,-3%
OC(COc1ccc2c(c1)OCO2)CN1CCN(c2ccccc2)CC1 (configuration not stated),71*,-32,82*,?,-14,?,?
Nc1ccc(C(=O)N/N=C\c2ccc(OC(=O)c3ccccc3Cl)cc2)cc1,1,11,33*,-2,-24,3%,1%
SMILES,D2 ag-1,D2 PAM-1,D2 antagonist,D2 ag-2,D2 PAM-2,D3 arrestin ag,D2 ag-3
O=C(/C=C/c1ccc(S(=O)(=O)N2CCOCC2)cc1)N1CCN(c2ccc(F)cc2)CC1,-2,6,5,2,-4,.,.
COc1ccc(NC(=O)CCN2CCN(c3ccccc3F)CC2)c(OC)c1,90*,-28,86*,49*,13,?,?
Cn1c(SCc2cccc(F)c2)nc2c([nH]c3ccccc32)c1=O,0,14,.,.,.,.,.
O=C(c1cccs1)N1CCN(c2ccc(F)cc2)CC1,1,11,-2,-2,-8,.,.
CCn1c(C)cc(/C=C2/SC(=S)NC2=O)c1C,6,5,4,0,-11,.,.
COC(=O)[C@@H](CC(C)C)NS(=O)(=O)N(Cc1ccccc1)[C@@H](CC(C)C)C(=O)OC,-1,-3,2,-3,-4,-15%,-3%
O=C(OCCc1cc2ccccc2c(=O)o1)c1ccc(C(F)(F)F)cc1,0,23,2,-2,-7,-5%,0%
CCCC[n+]1ccn(-c2nc3ccccc3nc2[N-]S(=O)(=O)c2ccc(C)cc2)c1,-1,-5,15,2,-10,.,.
COc1ccccc1CNC(=O)COC(=O)CSc1ccc(C)c(C)c1,0,-5,-5,-3,-12,-7%,-5%
CC(C)(CO)NS(=O)(=O)c1ccc2c(c1)C(=O)c1cc(S(=O)(=O)NC(C)(C)CO)ccc1-2,3,-5,-8,-1,0,.,.
CCc1cc(C(=O)NNC(=O)CCN2CCN(c3ccccc3)CC2)sc1C,80*,-15,66*,4,-22,?,?
Cc1ccc(/C=C/c2onc(C)c2S(=O)(=O)N2CCC(C(=O)NCc3ccc(OC(C)C)cc3)CC2)cc1,0,1,.,.,.,.,.
O=C(Cc1csc(Nc2nc(=S)[nH]c3ccccc23)n1)NCCCN1CCN(c2ccccc2F)CC1,47*,-19,67*,13,-28,9%,15%
Cc1cc(-c2ccc(C)c(S(=O)(=O)NCCCN3CCN(c4ccccc4F)CC3)c2)on1,70*,-24,76*,11,-8,?,?
